AmpC detergent: blocks E. coli AmpC beta-lactamase in detergent assay; Potency, µM (series often up to 114 µM), for the others: at the top dose activity change, negative = inhibition, hits mostly inhibitors; 370,000 tested, 0.041% active; AID 485294; AmpC hydrolysis of nitrocefin, absorbance 480 nm, 0.01% Triton; P00811;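 note: 0% = no-compound wells and -100% = no-enzyme wells; nearly all actives have a fitted effect of over 25% in size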
Target sequence (P00811 whole entry, looked up): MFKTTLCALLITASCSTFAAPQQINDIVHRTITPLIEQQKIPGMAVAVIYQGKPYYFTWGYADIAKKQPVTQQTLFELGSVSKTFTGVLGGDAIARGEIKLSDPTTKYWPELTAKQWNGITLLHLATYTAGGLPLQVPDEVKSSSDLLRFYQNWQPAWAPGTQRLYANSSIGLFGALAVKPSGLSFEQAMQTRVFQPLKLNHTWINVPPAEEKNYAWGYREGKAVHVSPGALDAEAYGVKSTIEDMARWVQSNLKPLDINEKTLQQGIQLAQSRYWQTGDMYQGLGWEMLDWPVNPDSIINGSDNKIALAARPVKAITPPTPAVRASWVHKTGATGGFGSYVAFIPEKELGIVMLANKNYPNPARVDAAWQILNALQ
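20 mM phosphate pH 7.0 + 0.01% (detergent screen) or 0.0001% Triton X-100; 5.3 nM AmpC reagent; cpd preinc 15 min RT; nitrocefin (800 uM stock) to start; A480 q20 s × 4 min; Activity was normalised to no-enzyme and no-compound control wells.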
AmpC inh no detg: AmpC beta-lactamase inhibition without detergent; AmpC nitrocefin hydrolysis, absorbance 480 nm, 0.0001% Triton; Potency, µM (highest dose often 57.1 µM), inactives show top-dose activity change, negative = inhibition, actives largely listed as inhibitors; 330,000 tested, 0.52% active; AID 485341;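 note: plate controls were no compound for no effect and no enzyme for full effect; nearly all actives have a fitted effect of over 20% in size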
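AmpC (5.3 nM in the dispensed reagent) in 20 mM phosphate pH 7.0 with 0.01% (detergent screen) or 0.0001% Triton X-100 was preincubated with compounds for 15 min at room temperature. Nitrocefin was then added from an 800 uM solution, and hydrolysis was followed at 480 nm.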
* hit, by the source's call; ! = not active in a repeat; [ ] = dose if it differs, or a comment. This is one part of a sample in which hits are shown more often than they occur. Calls come from the whole dose curve; as a rule, active = well fitted curve in the direction sought with a large enough effect; inconclusive = small, poorly fitted or top-dose-only effect, or another doubt; inactive = no such curve, though single readings can be large; an effect the other way counts as inactive or inconclusive. Potency is the fitted concentration of half-maximal effect.

`CC(C)(C)c1ccc(C(=O)NNc2cc(N3CCOCC3)nc(N3CCOCC3)n2)cc1` gave AmpC detergent -12.9% and AmpC inh no detg 110.1%.
Screening OCCN1CCN(c2ncnc3nc[nH]c23)CC1 returned AmpC detergent inconclusive and AmpC inh no detg 44.7µM*.
Screening Cc1onc(-c2ccccc2Cl)c1C(=O)Nc1ccccc1 returned AmpC detergent 2.2% and AmpC inh no detg -11.0%.
CC(=O)N1c2ccc(S(=O)(=O)N3CCCCCC3)cc2CC1C(=O)NCc1ccccc1 (stereo not given) was read as AmpC detergent 0.1%.
CC(=O)c1cc(-c2ccc(F)cc2)n(CCC(=O)Nc2nc3ccc(C)cc3s2)c1C was read as AmpC detergent 11.9%.
Screening CCOc1ccc2ccccc2c1C(=O)N[C@@H]1C(=O)N2[C@@H]1SC(C)(C)[C@@H]2C(=O)O returned AmpC detergent 5.01µM* and AmpC inh no detg 5.62µM*!.
For CC(C)(C)c1ccc(C(=O)NNc2cc(N3CCCCC3)nc(N3CCCCC3)n2)cc1 the results were AmpC detergent -0.8% and AmpC inh no detg 0.159µM*.
Screening O=S1(=O)NC(c2ccccc2)CC(CC2CCCCC2)O1 (stereo not given) returned AmpC detergent -9.3% and AmpC inh no detg 8.91µM*.
CC(C)Oc1ccc(CNC(=O)c2ccc3nc(C(C)C)oc3c2)cc1 was read as AmpC detergent 16.3%.
CC(=O)Nc1ccc(NC(=O)C(C)Oc2ccc(Cl)cc2Cl)cc1 (stereo not given) was read as AmpC detergent -2.3% and AmpC inh no detg 6.8%[2.29 µM].
`O=c1cc(-c2ccc(C3CCCCC3)cc2)[nH][nH]1` gave AmpC detergent -5.9% and AmpC inh no detg 14.1µM*.
CCCC[n+]1c2ccccc2cc2ccccc21 was read as AmpC detergent 31.6µM* and AmpC inh no detg -24.4%.
CCOC(=O)C1C2C=CC3(CN(c4ccc(Cl)c(F)c4)C(=O)C13)O2 (stereo not given) was read as AmpC detergent -10.5% and AmpC inh no detg -9.9%.
`CC1(C)S[C@@H]2[C@H](NC(=O)[C@H](N)c3ccccc3)C(=O)N2[C@H]1C(=O)OC1OC(=O)c2ccccc21` (stereo not given in full) gave AmpC detergent 63.1µM* and AmpC inh no detg 0.224µM*.
Screening Oc1ccc(Cl)cc1CNCc1ccc(F)c(F)c1 returned AmpC detergent -6.3% and AmpC inh no detg -23.3%.
Screening CC(=O)NC(=S)Nc1ccc(NC(=O)c2cccs2)cc1 returned AmpC detergent -14.6% and AmpC inh no detg -8.3%.
O=C(CN1CCOCC1)Nc1ncc(Cc2cccc(Cl)c2)s1 was read as AmpC detergent -11.1% and AmpC inh no detg 63.7%.
`Cc1ccc2occ(CC(=O)Nc3ccc(Cl)c(C(F)(F)F)c3)c2c1` gave AmpC detergent 11.5%.
COc1ccc(N2CCN(C(=O)c3cccn3-c3nnc(N4CCCC4)s3)CC2)cc1 was read as AmpC detergent -10.4%.
For O=C(COc1cccc(Cl)c1)N1CCC(c2nc3ccccc3s2)CC1 the results were AmpC detergent 2.2%.
CCCOc1ccc(-c2cccc(NS(=O)(=O)c3ccc(CC)cc3)c2)nn1 was read as AmpC detergent 16.2%.
`CCc1ccc(C2=NN(c3ccc(S(N)(=O)=O)cc3)C(c3ccc(F)cc3)C2)cc1` (stereo not given) gave AmpC detergent -0.1% and AmpC inh no detg 0.199µM*.
For Cc1onc(-c2c(F)cccc2Cl)c1C(=O)NCc1ccccc1 the results were AmpC detergent -2.0% and AmpC inh no detg 2.2%.
For Cc1cc(C)nc(SCC(=O)c2ccc(O)c(O)c2)n1 the results were AmpC detergent 2.8% and AmpC inh no detg -22.6%.
Screening Cc1ccc(NC(=O)C(OC(=O)c2ccc(F)cc2)c2ccccc2)cc1Cl (stereo not given) returned AmpC detergent -0.7% and AmpC inh no detg -19.9%.
CCOc1ccccc1NC(=O)C(OC(=O)c1ccc(NC(=O)CC#N)cc1)c1ccccc1 (stereo not given) was read as AmpC detergent -12.2% and AmpC inh no detg 7.94µM*.
For CCc1cc2c(=O)c(-c3cscn3)coc2c(CN(C)C)c1O the results were AmpC detergent inconclusive and AmpC inh no detg -53.0%.
Screening O=C(N/N=C1/CCSC1)c1cc(Br)ccc1O returned AmpC detergent -3.9% and AmpC inh no detg -58.3%.
CCCN1C(=O)c2cc(C(=O)O)ccc2C1O (stereo not given) was read as AmpC detergent inconclusive and AmpC inh no detg -0.9%.
Screening COC(=O)c1c(C)oc2c1cc(NS(=O)(=O)c1cccs1)c1ccccc12 returned AmpC detergent -7.1% and AmpC inh no detg 11.2µM*.
Screening CC1=C(C(=O)NCc2ccc(Cl)cc2)C2(CCC(C)CC2)OC1=O (stereo not given) returned AmpC detergent 0.9% and AmpC inh no detg 35.8%.
Cc1nc(NS(=O)(=O)c2ccccc2)sc1NC(=O)Nc1ccccc1 was read as AmpC detergent 2.2% and AmpC inh no detg -40.3%.
For Oc1c(C(c2ccccc2Cl)N2CCN(Cc3ccccc3)CC2)sc2nc(-c3ccco3)nn12 (stereo not given) the results were AmpC detergent -0.5%.
C[C@@H]1Cc2c(O)c(O)cc(O)c2C(=O)O1 was read as AmpC detergent -5.1% and AmpC inh no detg -2.8%.
Cc1ccc(NC(=O)Cn2c(=O)n(CC3CCC(C(=O)NC(C)C)CC3)c(=O)c3sccc32)cc1 (stereo not given) was read as AmpC detergent 5.6%.
For Fc1ccc(-n2cc(-c3ccccc3)c3c(NC4CCCCC4)ncnc32)cc1 the results were AmpC detergent -4.3%.
Cc1onc(-c2ccccc2Cl)c1C(=O)N[C@@H]1C(=O)N2[C@@H]1SC(C)(C)[C@@H]2C(=O)O was read as AmpC detergent 0.355µM* and AmpC inh no detg 0.794µM*.
CC(=O)Nc1sc(/C(C#N)=C/c2ccc(Cl)c(Cl)c2)nc1-c1ccc(C)cc1 was read as AmpC detergent -3.0% and AmpC inh no detg 4.47µM*.
`CC(=O)CSc1nc2ccccc2s1` gave AmpC detergent -1.8% and AmpC inh no detg -21.5%.
For CC(NC(=O)Nc1cc(Cl)ccc1Cl)c1c(-n2cccc2)sc2c1CCCC2 (stereo not given) the results were AmpC detergent -4.0%.
For Cc1c(C(=O)NC(=S)Nc2ccc(NC(=O)c3cccs3)cc2)oc2ccccc12 the results were AmpC detergent inconclusive and AmpC inh no detg 17.8µM*.
For Oc1cccc(/C=N/N(Cc2ccccc2)c2ccccc2)c1 the results were AmpC detergent -4.9% and AmpC inh no detg -35.2%.
Cc1cc(NC(=O)CSc2sc3c(O)cc(=O)[nH]c3c2C#N)ccc1Br was read as AmpC detergent 7.0% and AmpC inh no detg 14.1µM*.
Screening CCOC(=O)c1c(NC(=O)CSc2nnc(-c3c[nH]c4ccccc34)n2C)sc2c1CCCC2 returned AmpC detergent -4.4% and AmpC inh no detg 3.55µM*.
For CCOC(=O)/C(=N/Nc1ccc(C)cc1)S(=O)(=O)c1ccc(Cl)cc1 the results were AmpC detergent -1.6% and AmpC inh no detg -8.2%.
`O=S(=O)(Cc1cc(Sc2ccc(Cl)cc2)nc(-c2ccccc2)n1)c1ccccc1` gave AmpC detergent 0.8% and AmpC inh no detg -14.6%.
`Cc1ccc(C)c(NC(=S)Nc2cccnc2)c1` gave AmpC detergent -11.2% and AmpC inh no detg -11.6%.
Screening COc1ccccc1NS(=O)(=O)c1cc(NC(=O)c2ccc(=O)[nH]c2)ccc1N1CCOCC1 returned AmpC detergent 0.9% and AmpC inh no detg 14.1µM*.
Screening COc1ccc(C(=O)NCC2(N3CCN(C)CC3)CCCCC2)cc1 returned AmpC detergent 1.7%.
For Nc1ccc(O)cc1C(=O)OCC(=O)C12CC3CC(CC(C3)C1)C2 the results were AmpC detergent 6.7% and AmpC inh no detg 12.6µM*.
`CCc1ccccc1NC(=O)CSc1nc2c(oc3ccccc32)c(=O)n1-c1ccccc1` gave AmpC detergent 13.7%.

Screening results: PubChem BioAssay, National Center for Advancing Translational Sciences (NCATS)
